Assay results taken from PubChem BioAssay AID602140 (NMMLSC, 2011).
Several values for one entry are separate records, joined by “and”; a condition that tells them apart may be missing. Equal values may be shown once. The list shows a part of the results. Unmarked numbers belong to inactive results. No rule for the calls is given here.

System: Botulinum neurotoxin type F light chain protease (Clostridium botulinum)
Experiment: inhibition of botulinum toxin F LC protease – biochemical, flow cytometry, cherry pick 1, confirmation (AID 602140)
Conditions: multiplex microsphere protease cleavage assay, at 10 µM, hits give high values

SMILES | inhibition
Cc1cc(S(=O)(=O)NC2CCCC2)ccc1-n1cnnn1 | 3.7%
COc1cc(C(=O)NCc2ccc3c(c2)cc(C)n3C)cc(OC)c1OC | -4.7%
O=S(=O)(NC1CCCCC1N1CCC(O)CC1)c1ccc(Cl)cc1 (configuration not stated) | 2.2%
Cc1ccc(C(=O)COc2cccc(NC(=O)c3ccco3)c2)cc1 | -7.2%
Clc1ccc(-c2ncc3ccccn23)c(Cl)c1 | -4.7%
COc1ccccc1-n1c(-c2cc(-c3ccco3)[nH]n2)n[nH]c1=S | 4%
O=C(Nc1nnc(CCc2ccccc2)s1)C1CCCO1 (configuration not stated) | -7%
CCOc1nnc(C)c2c(C)n(-c3cccc(Cl)c3)nc12 | 18.1%
COc1ccc(NS(=O)(=O)c2cc(C(=O)Nc3ccccc3C(=O)O)ccc2C)cc1 | -0.5%
Cc1c(NC(=O)c2cccnc2)c(=O)n(-c2ccccc2)n1C | 2.7%
Cc1ccccc1NC(=O)c1cc(S(=O)(=O)Nc2cccc(C(=O)O)c2)ccc1Cl | -1.9%
O=C(CN1CCCCCC1)Nc1c(Cl)cc(Cl)cc1Cl | -7.6%
CN1CCN(c2ccc(NC(=O)c3ccccc3)cc2)CC1 | 1.4%
CN(C(=O)c1ccccn1)c1nnc(-c2ccccn2)s1 | -3.7%
CCCN1C2CCCC1CC(NC(=O)c1cccc(OC)c1)C2 (configuration not stated) | 0.9%
Nc1ccccc1Sc1cc(Cl)nnc1Cl | -1.4%
OC(c1ccc(Cl)cc1)C(CN1CCOCC1)c1ccccc1 (configuration not stated) | 3.4%
COC(=O)CN(c1nc(C)c(Cl)c(OC)n1)S(=O)(=O)c1ccc(C)cc1 | -0.3%
Cc1ccc(-c2nc(-c3cccnc3)sc2CC(=O)Nc2ccc(C)c(Cl)c2)cc1 | -18.6%
CCOCC(=O)NCc1ccc2c(c1)cc(C)n2C | -12.1%
COc1ccc(C2CC(c3cccs3)=NN2c2nc(C)c(C(C)=O)s2)cc1OC (configuration not stated) | -1.7% and 7.1%
COc1cc2cc(CN(CCN3CCCC3)C(=O)Nc3ccccc3Cl)c(=O)[nH]c2cc1OC | 0.8%
